The record followed here is paper PMC4336329 (PLoS ONE, 2015).

About 2,200 (0.71%) of roughly 310,000 compounds showed an effect of 50% or more. The effect is printed as a negative number. Only a selection was taken, and strong results are over-represented in it overall.

The target in the assay is human ether-à-go-go-related gene (hERG) potassium channel (human, UniProt Q12809). Nature of the assay: primary screen, population patch clamp on CHO cells stably expressing hERG; higher = less effect of the substance.
human ether-à-go-go-related gene (hERG) potassium channel, sequence (Q12809 whole entry, looked up): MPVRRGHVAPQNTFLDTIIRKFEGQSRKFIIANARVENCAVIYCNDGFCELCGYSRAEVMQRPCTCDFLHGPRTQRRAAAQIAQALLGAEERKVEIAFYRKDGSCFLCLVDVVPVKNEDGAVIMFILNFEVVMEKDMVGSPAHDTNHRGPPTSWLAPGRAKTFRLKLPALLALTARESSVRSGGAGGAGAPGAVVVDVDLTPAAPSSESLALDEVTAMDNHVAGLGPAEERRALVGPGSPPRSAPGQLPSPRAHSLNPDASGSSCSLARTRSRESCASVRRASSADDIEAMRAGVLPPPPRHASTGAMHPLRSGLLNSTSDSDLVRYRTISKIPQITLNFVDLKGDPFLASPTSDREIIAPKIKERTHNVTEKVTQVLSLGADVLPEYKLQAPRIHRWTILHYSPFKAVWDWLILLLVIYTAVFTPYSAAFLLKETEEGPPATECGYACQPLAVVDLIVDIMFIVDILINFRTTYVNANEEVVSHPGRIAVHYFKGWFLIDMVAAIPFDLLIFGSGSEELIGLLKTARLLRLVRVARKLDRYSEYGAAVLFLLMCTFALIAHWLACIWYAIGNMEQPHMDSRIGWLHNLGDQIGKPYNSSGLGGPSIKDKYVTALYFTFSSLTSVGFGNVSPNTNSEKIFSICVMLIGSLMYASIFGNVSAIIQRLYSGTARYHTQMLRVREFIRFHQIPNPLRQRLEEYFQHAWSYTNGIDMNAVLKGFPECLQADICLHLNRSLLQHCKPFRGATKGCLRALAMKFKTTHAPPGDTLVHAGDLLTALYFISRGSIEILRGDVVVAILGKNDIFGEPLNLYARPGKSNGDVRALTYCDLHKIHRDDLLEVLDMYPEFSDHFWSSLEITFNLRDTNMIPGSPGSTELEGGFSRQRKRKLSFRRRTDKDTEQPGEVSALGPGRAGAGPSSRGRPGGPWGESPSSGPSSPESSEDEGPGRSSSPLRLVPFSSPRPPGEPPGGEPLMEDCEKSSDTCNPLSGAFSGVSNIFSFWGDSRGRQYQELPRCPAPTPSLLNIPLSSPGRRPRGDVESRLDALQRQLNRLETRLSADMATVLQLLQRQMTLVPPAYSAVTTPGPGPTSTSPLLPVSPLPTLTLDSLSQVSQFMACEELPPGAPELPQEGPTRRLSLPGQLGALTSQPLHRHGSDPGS
In the case of `O=C(CN1CCN(c2ccc([N+](=O)[O-])cc2)CC1)Nc1nccs1`, the “hERG current change (%, negative = inhibition) at 1uM” value turned out to be -29.3%.

On to `COc1ccc(C(=O)C2CCCN(Cc3cn[nH]c3-c3ccccc3)C2)cc1OC` (stereo not drawn), for which the “hERG current change (%, negative = inhibition) at 1uM” value is -75.4%.

As to `CC(=O)Nc1ccc(S(=O)(=O)Oc2ccc(N3C(=O)C4CCCCC4C3=O)cc2)cc1` (stereo not drawn), the “hERG current change (%, negative = inhibition) at 1uM” value turned out to be 15.5%.

Consider `OC(CCCN1CCC(O)(c2ccc(Cl)cc2)CC1)c1ccc(F)cc1` (stereo not drawn), for which the “hERG current change (%, negative = inhibition) at 1uM” value is on record as -72.7%.

As for `CCOC(=O)c1nnn(-c2nonc2N)c1-c1ccc(F)cc1`, the “hERG current change (%, negative = inhibition) at 1uM” value is recorded as 13.5%.

Consider `COc1cc(OC)cc(C(=O)NCCCN2CCN(CCCNC(=O)c3cc(OC)cc(OC)c3)CC2)c1`, for which the “hERG current change (%, negative = inhibition) at 1uM” value is -18.8%.

Take `Nc1ccc(OCCc2ccccc2)cc1`: the “hERG current change (%, negative = inhibition) at 1uM” value is 11.5%.

Take `CC1(C)Cc2c(cnn2-c2ccc(F)cc2)C(NC(=O)C2CCC2)C1` (stereo not drawn): the “hERG current change (%, negative = inhibition) at 1uM” value is given as -56.8%.

For `Cc1ccc(N(CC(O)CN(C)C)S(=O)(=O)c2ccccc2)cc1.Cl` (stereo not drawn), the “hERG current change (%, negative = inhibition) at 1uM” value is listed as -62.8%.

In the case of `CNC(=O)CSc1nc(-c2ccccc2)c(-c2ccccc2)[nH]1`, the “hERG current change (%, negative = inhibition) at 1uM” value came to 3.72%.

Consider `COc1ccc(CCNC(=O)Cn2c([N+](=O)[O-])cnc2C)cc1OC`, for which the “hERG current change (%, negative = inhibition) at 1uM” value was found to be 8.24%.

Consider `CCOC(=O)N1CCN(C(=O)C2CCN(C(=O)c3ccc([N+](=O)[O-])cc3)CC2)CC1`, for which the “hERG current change (%, negative = inhibition) at 1uM” value was -26.9%.

Turning to `O=C1CC2(CCN(C(=O)COc3ccccc3)CC2)Oc2ccccc21`, the “hERG current change (%, negative = inhibition) at 1uM” value is given as -21.4%.

For `CCCN1Cc2cccc(C(=O)NCc3ccc(C)cc3)c2C1=O`, the “hERG current change (%, negative = inhibition) at 1uM” value is reported as -4.32%.

With `COc1ccc(Nc2nnc(SCC(=O)N3CCCC3)s2)cc1`, the “hERG current change (%, negative = inhibition) at 1uM” value is 7.15%.

As to `CC(=O)Nc1ccc(S(=O)(=O)N2CCC(n3cnc4cc(F)ccc43)CC2)cc1`, the “hERG current change (%, negative = inhibition) at 1uM” value is on record as -26.4%.

Take `O=C(NCCn1cccn1)c1ccc(OC2CCN(CCc3ccccc3)CC2)cc1`: the “hERG current change (%, negative = inhibition) at 1uM” value is -1.71%.

Take `CN1CCc2c1nc1ccccc1c2N.O=C(O)c1cc([N+](=O)[O-])ccc1Cl`: the “hERG current change (%, negative = inhibition) at 1uM” value is 7.96%.

Regarding `COc1ccc(Nc2cc(C)nc3ccccc23)cc1.Cl`, the “hERG current change (%, negative = inhibition) at 1uM” value is -15.6%.

As for `COc1ccc(-c2cc(C)no2)cc1S(=O)(=O)N(C)c1ccc(C)cc1`, the “hERG current change (%, negative = inhibition) at 1uM” value was 4.37%.

`CCCCn1c(N)c(N(CC)C(=O)c2ccccc2F)c(=O)[nH]c1=O`: the “hERG current change (%, negative = inhibition) at 1uM” value turned out to be 19.7%.

On to `O=C(COC(=O)COc1ccc(Br)cc1)NCCC1=CCCCC1`, for which the “hERG current change (%, negative = inhibition) at 1uM” value came to 1.54%.

For `O=C(CCS(=O)(=O)c1cccs1)Nc1ccc(C(=O)NC2CCN(Cc3ccccc3)CC2)cc1`, the “hERG current change (%, negative = inhibition) at 1uM” value was determined as 7.84%.

For `CN1CCN(CCOCCOc2ccc(Br)cc2Cl)CC1.O=C(O)C(=O)O`, the “hERG current change (%, negative = inhibition) at 1uM” value was 10.1%.

Regarding `O=c1cc(CN2CCN(C/C=C/c3ccccc3)CC2)c2cc(O)ccc2o1`, the “hERG current change (%, negative = inhibition) at 1uM” value is recorded as -86%.

On to `N/C(=N\N=C\c1ccc(O)cc1O)N[N+](=O)[O-]`, for which the “hERG current change (%, negative = inhibition) at 1uM” value was 8.72%.

As for `COc1ccc(CCNC(=O)/C=C/c2ccco2)cc1OC`, the “hERG current change (%, negative = inhibition) at 1uM” value is recorded as 5.95%.

As to `COC(=O)c1sccc1NC(=O)Nc1cccc(F)c1`, the “hERG current change (%, negative = inhibition) at 1uM” value worked out at 9.69%.

In the case of `CC1CCCCC1NC(=O)Cn1cccc1C(=O)c1ccccc1` (stereo not drawn), the “hERG current change (%, negative = inhibition) at 1uM” value is recorded as 14%.

For the compound `Cc1cc(NCCCN2CCOCC2)n2c(nc3ccccc32)c1C#N`, the “hERG current change (%, negative = inhibition) at 1uM” value is recorded as -0.298%.

Regarding `O=C(CN1CCN(C(=O)c2ccccc2)CC1)Nc1ncc(Br)cc1Br`, the “hERG current change (%, negative = inhibition) at 1uM” value is on record as -84.9%.

Consider `O=C(CN1C(=O)c2cccc3cccc(c23)C1=O)NCCCO`, for which the “hERG current change (%, negative = inhibition) at 1uM” value amounted to 9.32%.

For `CC(C)CNS(=O)(=O)c1ccc(NC(=O)Cn2nc(-c3ccc(F)cc3)ccc2=O)cc1`, the “hERG current change (%, negative = inhibition) at 1uM” value is reported as 7.17%.

Consider `COc1ccccc1/C=C(/NC(=O)c1ccccc1)C(=O)NCCCn1ccnc1`, for which the “hERG current change (%, negative = inhibition) at 1uM” value is 13.6%.

Take `Cc1ccc(NS(=O)(=O)c2ccc(C(=O)N3CCN(c4ncccn4)CC3)cc2)cc1`: the “hERG current change (%, negative = inhibition) at 1uM” value is recorded as 1.36%.

For `O=C1C=C(NCc2ccc3c(c2)OCO3)CC(c2ccccc2)C1` (stereo not drawn), the “hERG current change (%, negative = inhibition) at 1uM” value is on record as -81.9%.

Consider `C=CCn1c(SCC(=O)NC2CCCC2)nc2c([nH]c3ccccc32)c1=O`, for which the “hERG current change (%, negative = inhibition) at 1uM” value stood at -16.9%.

Turning to `O=C(CCN1CCOCC1)Nc1ccc2c(c1)CCC2`, the “hERG current change (%, negative = inhibition) at 1uM” value is listed as 3.78%.

On to `CN(Cc1cccc2cnccc12)C(=O)c1cc(COc2ccc(F)cc2Cl)on1`, for which the “hERG current change (%, negative = inhibition) at 1uM” value turned out to be 19.5%.

Take `C=CCn1cc(CN2CCC(C(=O)Nc3cccc(-c4cccc(Cl)c4)c3)CC2)c(C)n1`: the “hERG current change (%, negative = inhibition) at 1uM” value is -30%.

On to `COc1ccc(NC(=O)C2CCCN(S(=O)(=O)c3ccc(Cl)cc3)C2)cc1OC` (stereo not drawn), for which the “hERG current change (%, negative = inhibition) at 1uM” value was 10.9%.

Take `COc1ccc2oc(C(=O)NCc3ccccc3CN3CCCC3)c(C)c2c1`: the “hERG current change (%, negative = inhibition) at 1uM” value is -27.2%.

For the compound `CCOC(=O)C1(CCc2ccccc2)CCN(Cc2ccn[nH]2)CC1`, the “hERG current change (%, negative = inhibition) at 1uM” value is listed as -43.8%.

Turning to `CCOC(=O)c1[nH]c2ccc(F)cc2c1NC(=O)CN1CCN(C/C=C/c2ccccc2)CC1`, the “hERG current change (%, negative = inhibition) at 1uM” value is -77.3%.

On to `CC(C)N(CCNC(=O)COc1ccc2oc3c(c2c1)CCCC3)C(C)C`, for which the “hERG current change (%, negative = inhibition) at 1uM” value is given as -52.7%.

Turning to `COc1ccc(-c2c[n+](CC(=O)c3ccccc3)c3n2CCCCC3)cc1.[Br-]`, the “hERG current change (%, negative = inhibition) at 1uM” value is given as 13.7%.

Regarding `CC1CCN(C(CNS(=O)(=O)c2ccccc2)c2ccccc2)CC1` (stereo not drawn), the “hERG current change (%, negative = inhibition) at 1uM” value is 3.61%.

For `O=C(O)c1ccc2c(=O)[nH]c(CN3CCOCC3)nc2c1`, the “hERG current change (%, negative = inhibition) at 1uM” value is 15.6%.
